Source: PubChem BioAssay (Broad Institute)
Pf Dd2 growth: P. falciparum Dd2 growth inhibition | activity change, % at 10 µM | 94,000 tested, 2.3% active | AID 1159554 | SYBR Green, 72 h; stronger effect = lower value; in the data active means activity change below about -80%; inconclusive means no clear call, values can overlap the other calls
C diff growth: blocks growth of Clostridium difficile | growth activity, negative = inhibition, % at 16 µg/mL (by protocol) | Clostridium difficile clinical isolate growth, OD600, 24 h; stronger effect = lower value | 86,000 tested, 0.25% active;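 active means mean growth activity at or below -80% and every replicate also at or below -80%; inconclusive means mean at or below -80% but some replicate above -80%; inactive means mean growth activity above -80%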;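 further: 0% = DMSO wells and -100% = levofloxacin 16 µg/mL wells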
T cruzi growth-1: inhibitors of T. cruzi proliferation. inhibition, % at 8.34 µM. T. cruzi beta-gal in NIH3T3, GalScreen luminescence, 90 h. 77,000 tested, 5.9% active;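 active means mean inhibition above about 93%, with at least 55% of replicates each passing it, limit read from the data, passing the limit was not always enough; inconclusive means only one of those two conditions holds; inactive means neither condition holds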
T cruzi growth-2: Trypanosoma cruzi proliferation inhibition | shares compounds with T cruzi growth-1 | T. cruzi beta-gal in NIH3T3, GalScreen luminescence, 90 h | inhibition, % at 8.35 µM | 5,600 tested, 72% active | AID 651739;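 active means mean replicate inhibition above about 95% and at least 55% of replicates individually reaching it, limit read from the data; inconclusive means only one of the two criteria is met; inactive means neither criterion is met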
T cruzi growth-3: inhibitors of T. cruzi proliferation. shares compounds with T cruzi growth-1. T. cruzi beta-gal in NIH3T3, GalScreen luminescence, 90 h. inhibition, % at 2.09 µM. 5,600 tested, 21% active;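 active means mean inhibition above about 95%, with at least 55% of replicates also reaching it, limit read from the data; inconclusive means meets just one of the two conditions; inactive means meets neither condition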;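 further: plate controls were neutral control median for no effect and positive control median for full effect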
NIH3T3 tox: NIH/3T3 (mouse) viability loss. shares compounds with T cruzi growth-1. NIH/3T3 viability, CellTiter-Glo ATP luminescence, 90 h. cytotoxicity (signal decrease), % at 8.35 µM. 5,600 tested, 14% active;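 active means mean signal decrease across replicates above about 35% based on untreated-well scatter, with enough replicates individually passing, limit read from the data; inconclusive means no rule stated though some were filed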;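 further: 0% = median of neutral control wells and 100% = median of positive control wells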
NIH3T3 tox 2: NIH/3T3 (mouse) viability loss | shares compounds with T cruzi growth-1 | 5,600 tested, 56% active | AID 651744 | NIH/3T3 viability, CellTiter-Glo ATP luminescence, 90 h | inhibition, % at 24.9 µM;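 active means mean loss of cell viability signal at or above a set limit, and enough replicates individually reaching it; inconclusive means meets only the mean limit or only the replicate share; inactive means meets neither condition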;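 further: 0% = median of neutral control wells and 100% = median of positive control wells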
Active calls of the source: *; ? = inconclusive; / = not tested or not shown. Hits are enriched below; roughly 6.7% of the tested compounds scored in any of these assays.

SMILES	Pf Dd2 growth	C diff growth	T cruzi growth-1	T cruzi growth-2	T cruzi growth-3	NIH3T3 tox	NIH3T3 tox 2
C[C@H]1CN([C@@H](C)CO)C(=O)c2cc(NC(=O)Nc3ccc4c(c3)OCO4)ccc2O[C@H]1CN(C)Cc1ccc(C(=O)O)cc1	-1	-2	88	/	/	/	/
O=C(CC1CC1)Nc1ccc2c(c1)[C@H]1C[C@@H](CC(=O)N3CCCCC3)O[C@@H](CO)[C@H]1O2	-16	0	86	/	/	/	/
C[C@H]1CN([C@@H](C)CO)S(=O)(=O)c2ccc(-c3ccncc3)cc2O[C@@H]1CN(C)C(=O)c1ccc2c(c1)OCO2	-64	0	85	/	/	/	/
COc1ccccc1-c1ccc2c(c1)O[C@H](CN(C)S(=O)(=O)c1ccc(F)cc1)[C@@H](C)CN([C@@H](C)CO)S2(=O)=O	-68	3	103*	101*	59	24	48*
C[C@@H]1CCCCO[C@H](CN(C)C(=O)C2CCCCC2)[C@H](C)CN([C@@H](C)CO)C(=O)c2cc(NC(=O)Nc3cccc4ccccc34)ccc2O1	-48	-6	?	105*	80	11	22
CCCNC(=O)[C@H]1[C@H](CO)[C@H]2Cn3c(ccc(-c4cccnc4)c3=O)[C@H]2N1C(=O)c1ccccc1F	/	-6	13	/	/	/	/
C[C@@H]1CN([C@H](C)CO)C(=O)c2cc(NC(=O)Nc3ccc(F)cc3)ccc2O[C@@H](C)CCCCO[C@@H]1CN(C)Cc1ccccc1	-79	2	73	/	/	/	/
COc1cccc(CN2CC3(CN(CC4CCOCC4)C3)c3c([nH]c4cc(OC)ccc34)[C@@H]2CO)c1	-17	6	/	/	/	/	/
Cc1noc(C)c1NC(=O)Nc1ccc2c(c1)C(=O)N([C@@H](C)CO)C[C@@H](C)[C@H](CN(C)C(=O)Nc1ccc(C(F)(F)F)cc1)OCCCC[C@H](C)O2	-40	-4	17	/	/	/	/
O=C(C[C@@H]1CC[C@@H]2[C@H](COC[C@H](O)CN2C(=O)Nc2ccc(Cl)c(Cl)c2)O1)NCc1ccccc1	7	/	55	/	/	/	/
C[C@@H]1CN([C@@H](C)CO)C(=O)CCCn2cc(nn2)CO[C@@H]1CN(C)C(=O)Nc1ccc(C(C)(C)C)cc1	-4	-3	-60	/	/	/	/
CS(=O)(=O)N1CCCCN2[C@H](CO)[C@H](c3ccc(C#Cc4ccccn4)cc3)[C@@H]2C1	-8	-4	113*	89	48	0	12
C[C@@H]1CCCCO[C@H](CN(C)C(=O)Cc2ccccc2)[C@H](C)CN([C@@H](C)CO)C(=O)c2cc(NC(=O)Nc3cccc4ccccc34)ccc2O1	-57	5	101*	105*	57	-37	2
C/C=C/c1ccc2c(c1)O[C@@H](CN(C)CC1CCOCC1)[C@H](C)CN([C@H](C)CO)S2(=O)=O	7	4	/	/	/	/	/
C[C@H]1CCCCO[C@H](CN(C)C(=O)Cc2ccccc2)[C@@H](C)CN([C@@H](C)CO)C(=O)c2cc(NC(=O)NC3CCCCC3)ccc2O1	-34	-15	76	/	/	/	/
COc1ccc(CNC(=O)C[C@H]2C=C[C@H](NC(=O)c3ccc4c(c3)OCO4)[C@@H](CO)O2)cc1	11	/	-27	/	/	/	/
Cc1ccccc1S(=O)(=O)N1CC[C@@H]2[C@@H](CO)Nc3ccc(-c4ccc(C#N)cc4)cc3[C@@H]21	4	-2	?	97*	71	66*	92*
C[C@@H]1CN([C@H](C)CO)S(=O)(=O)c2ccc(C3=CCCC3)cc2O[C@@H]1CN(C)C(=O)c1ccc(F)cc1	-21	11	/	/	/	/	/
C[C@@H]1CCCCO[C@@H](CN(C)Cc2ccccc2)[C@H](C)CN([C@H](C)CO)C(=O)c2cc(NC(=O)c3ccncc3)ccc2O1	-41	/	?	61	38	-8	-7
CCCN(C)C[C@@H]1OCCCC[C@@H](C)Oc2ccc(NC(=O)Nc3ccc(C(F)(F)F)cc3)cc2C(=O)N([C@H](C)CO)C[C@@H]1C	-74	-19	100*	107*	86	26	39*
C[C@H](CO)N1C[C@H](C)[C@@H](CN(C)Cc2ccc(Oc3ccccc3)cc2)Oc2ncc(-c3ccncc3)cc2C1=O	-73	-11	109*	111*	75	28	105*
C[C@H]1CN([C@@H](C)CO)C(=O)c2cccc(NC(=O)Nc3ccc(C(F)(F)F)cc3)c2O[C@@H]1CN(C)Cc1ccncc1	9	6	/	/	/	/	/
COc1ccccc1-c1ccc2c(c1)O[C@H](CN(C)S(=O)(=O)c1ccc(F)cc1)[C@@H](C)CN([C@H](C)CO)S2(=O)=O	-56	6	92	/	/	/	/
C[C@H](O)C#Cc1ccc2c(c1)O[C@@H](CN(C)Cc1ccccn1)[C@H](C)CN([C@@H](C)CO)S2(=O)=O	-19	8	5	/	/	/	/
COc1ccc(NC(=O)Nc2ccc3c(c2)C(=O)N([C@H](C)CO)C[C@H](C)[C@H](CN(C)Cc2ccc4c(c2)OCO4)OCCCC[C@H](C)O3)cc1	-68	2	?	98*	99*	9	103*
SMILES	Pf Dd2 growth	C diff growth	T cruzi growth-1	T cruzi growth-2	T cruzi growth-3	NIH3T3 tox	NIH3T3 tox 2
O=C(Nc1cccc(F)c1)N1CC(=O)N2[C@H](CO)[C@H](c3ccc(-c4ccc(F)cc4)cc3)[C@H]2C1	-2	-1	/	/	/	/	/
CCC(=O)Nc1ccc2c(c1)OC[C@@H](C)N(C(=O)C1CC1)C[C@@H](C)[C@@H](OC)CN(C)C2=O	7	1	6	/	/	/	/
CCCN(C)C[C@@H]1OCCCC[C@H](C)Oc2ccc(NC(=O)Nc3ccc(F)cc3)cc2C(=O)N([C@@H](C)CO)C[C@@H]1C	-63	12	95*	99*	83	10	16
CCCC(=O)Nc1ccc2c(c1)C(=O)N(C)[C@@H]1CC[C@H](CC(=O)Nc3ccccc3)O[C@H]1CO2	3	11	-54	/	/	/	/
C[C@H]1CN([C@@H](C)CO)C(=O)Cc2cc(NC(=O)Cn3cnnn3)ccc2O[C@@H]1CN(C)C(=O)Nc1cccc2ccccc12	22	-8	8	/	/	/	/
COc1ccc(CN(C)C[C@@H]2Oc3c(NC(=O)c4ccc(-c5nccs5)cc4)cccc3C(=O)N([C@H](C)CO)C[C@@H]2C)cc1	-42	14	-2	/	/	/	/
C[C@@H]1CN([C@H](C)CO)S(=O)(=O)c2ccc(-c3ccncc3)cc2O[C@@H]1CN(C)C(=O)c1ccc2c(c1)OCO2	-6	1	55	/	/	/	/
CC(C)NC(=O)Nc1ccc2c(c1)C(=O)N([C@H](C)CO)C[C@@H](C)[C@@H](CN(C)Cc1ccc3c(c1)OCO3)OCCCC[C@H](C)O2	-21	2	-1	/	/	/	/
CCCC#Cc1ccc2c(c1)O[C@H](CN(C)C(=O)c1ccccc1)[C@@H](C)CN([C@@H](C)CO)S2(=O)=O	-41	4	112*	104*	60	21	35*
O=C(C[C@H]1CC[C@H]2[C@@H](COC[C@@H](O)CN2C(=O)c2cc(Cl)cc(Cl)c2)O1)N1CCc2ccccc2C1	/	43	-22	/	/	/	/
